The values that follow come from PubChem BioAssay (EPA / NIEHS).

The term AC50 denotes the concentration at which the activity in the assay is half-maximal.

Activity calls are given as the source filed them. How the source made its calls: active means hit-call score of the fitted dose curve at least 0.9, where 1 is the maximum; inactive means score below 0.9.

Test [1] can be described thus: ATG_M_06_CIS: Attagene CIS-FACTORIAL HepG2 Assay for M06 Transcription Factor (Internal Marker) (AID 2282950). Particulars: HepG2 Attagene CIS-FACTORIAL M06 internal marker reporter; actives raise or lower the signal. The essentials:
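Fluorescence-labelled RT-PCR products from cis-promoter reporter units, cut with HpaI and resolved by capillary electrophoresis, give the signal. Cells are human HepG2, dosed for 24 h. Serves as background control, fitted relative to DMSO.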

Test [2] deals with Hypoxia-inducible factor 1-alpha (Homo sapiens) (UniProt Q16665). As to the kind of experiment: ATG_HIF1a_CIS: Attagene CIS-FACTORIAL HepG2 Assay for human Hypoxia Inducible Factor 1 (HIF1A) (AID 2282951). Particulars: HepG2 Attagene cis-factorial HIF1a reporter transcription; actives raise or lower the signal. The essentials: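 RT-PCR/capillary electrophoresis fluorescence readout of reporter transcripts from endogenous-TF-driven cis elements in transfected HepG2 cells, 24 h exposure; activity fitted in both directions against DMSO controls.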
Sequence of Hypoxia-inducible factor 1-alpha (Homo sapiens) (Q16665 whole entry, looked up): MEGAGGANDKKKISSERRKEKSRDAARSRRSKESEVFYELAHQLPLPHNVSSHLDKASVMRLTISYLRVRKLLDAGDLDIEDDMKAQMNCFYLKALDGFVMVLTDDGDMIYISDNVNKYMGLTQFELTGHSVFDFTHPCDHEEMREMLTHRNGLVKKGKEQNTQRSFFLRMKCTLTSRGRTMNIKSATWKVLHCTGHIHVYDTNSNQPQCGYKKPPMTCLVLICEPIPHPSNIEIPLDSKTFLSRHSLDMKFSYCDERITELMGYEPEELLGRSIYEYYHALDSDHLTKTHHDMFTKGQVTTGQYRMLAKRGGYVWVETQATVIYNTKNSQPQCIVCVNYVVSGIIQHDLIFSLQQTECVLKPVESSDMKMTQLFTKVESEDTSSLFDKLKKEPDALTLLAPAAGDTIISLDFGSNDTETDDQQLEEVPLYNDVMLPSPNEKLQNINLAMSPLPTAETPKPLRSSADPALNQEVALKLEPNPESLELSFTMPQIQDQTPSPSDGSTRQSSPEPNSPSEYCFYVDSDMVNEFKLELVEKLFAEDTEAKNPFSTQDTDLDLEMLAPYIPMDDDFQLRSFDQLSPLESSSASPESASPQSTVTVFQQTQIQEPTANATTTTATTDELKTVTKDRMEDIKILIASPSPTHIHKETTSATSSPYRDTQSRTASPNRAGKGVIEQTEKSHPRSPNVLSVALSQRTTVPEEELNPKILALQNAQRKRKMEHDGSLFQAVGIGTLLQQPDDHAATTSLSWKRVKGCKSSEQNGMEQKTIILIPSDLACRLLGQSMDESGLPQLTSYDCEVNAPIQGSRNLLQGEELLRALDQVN

The target in test [3] is Hepatocyte nuclear factor 6 (Homo sapiens) (UniProt Q9UBC0). As to the kind of experiment: ATG_HNF6_CIS: Attagene CIS-FACTORIAL HepG2 Assay for human Hepatocyte Nuclear Factor 6 (HNF6) (AID 2282952). Particulars: HepG2 Attagene cis-factorial HNF6 reporter transcription; actives raise or lower the signal. The essentials: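 HepG2 cells transiently transfected with cis-element-driven multiple reporter transcription units, dosed 24 h; reporter mRNA quantified by RT-PCR, FAM primer extension, HpaI digestion and capillary electrophoresis; bidirectional fit versus DMSO baseline.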
Sequence of Hepatocyte nuclear factor 6 (Homo sapiens) (Q9UBC0 whole entry, looked up): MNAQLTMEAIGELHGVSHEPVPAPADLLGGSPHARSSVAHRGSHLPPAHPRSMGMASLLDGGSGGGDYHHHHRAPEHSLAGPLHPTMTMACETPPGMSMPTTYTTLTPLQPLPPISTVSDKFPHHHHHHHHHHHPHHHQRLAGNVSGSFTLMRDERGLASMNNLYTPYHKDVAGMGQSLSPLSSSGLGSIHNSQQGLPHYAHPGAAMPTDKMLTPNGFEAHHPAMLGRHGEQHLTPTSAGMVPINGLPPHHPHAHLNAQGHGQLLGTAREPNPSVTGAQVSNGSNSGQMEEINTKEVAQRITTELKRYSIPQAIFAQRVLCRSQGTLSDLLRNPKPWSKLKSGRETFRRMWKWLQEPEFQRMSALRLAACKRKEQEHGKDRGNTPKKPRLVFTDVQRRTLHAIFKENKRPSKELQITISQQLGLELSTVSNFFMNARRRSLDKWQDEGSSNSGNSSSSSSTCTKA

The target of test [4] is Heat shock factor protein 1 (Homo sapiens) (UniProt Q00613). As to the kind of experiment: ATG_HSE_CIS: Attagene CIS-FACTORIAL HepG2 Assay for human Heat Shock Transcription Factor 1 (HSE) (AID 2282953). The settings on record: HepG2 HSE cis-reporter, Attagene RNA transcription; actives raise or lower the signal. Summed up: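 After a 24 h incubation with test chemical, transfected HepG2 cells were harvested for RNA; reporter transcripts were measured by RT-PCR and capillary electrophoresis. Values reflect gain or loss of signal relative to DMSO.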
Sequence of Heat shock factor protein 1 (Homo sapiens) (Q00613 whole entry, looked up): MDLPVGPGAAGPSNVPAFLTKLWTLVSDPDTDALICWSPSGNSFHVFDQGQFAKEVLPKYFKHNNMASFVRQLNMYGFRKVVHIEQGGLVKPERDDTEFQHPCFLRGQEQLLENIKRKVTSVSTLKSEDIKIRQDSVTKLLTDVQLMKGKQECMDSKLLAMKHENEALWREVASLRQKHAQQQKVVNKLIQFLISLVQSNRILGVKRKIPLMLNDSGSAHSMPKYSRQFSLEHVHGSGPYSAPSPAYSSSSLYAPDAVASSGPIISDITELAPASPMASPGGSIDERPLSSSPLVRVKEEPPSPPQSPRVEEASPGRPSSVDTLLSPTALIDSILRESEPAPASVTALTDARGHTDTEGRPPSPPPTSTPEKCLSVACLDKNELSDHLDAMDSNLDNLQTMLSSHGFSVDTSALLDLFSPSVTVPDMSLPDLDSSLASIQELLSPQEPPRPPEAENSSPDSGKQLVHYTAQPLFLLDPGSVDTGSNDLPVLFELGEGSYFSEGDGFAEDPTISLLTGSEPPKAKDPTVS

The nature of test [5]: ATG_MRE_CIS: Attagene CIS-FACTORIAL HepG2 Assay for human Metal Responsive Element (MRE) (AID 2282954). The settings on record: HepG2 MRE cis-reporter transcription, Attagene multiplex; actives raise or lower the signal. The essentials: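 After a 24 h chemical exposure, transiently transfected HepG2 cells yield RNA whose reporter sequences are amplified, FAM-labelled and sized by capillary electrophoresis. Curves are fitted bidirectionally relative to DMSO.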

Test [6] can be described thus: ATG_PBREM_CIS: Attagene CIS-FACTORIAL HepG2 Assay for human Phenobarbital-responsive Enhancer Module (PBREM) (AID 2282955). Particulars: HepG2 PBREM cis-reporter, Attagene multiplexed transcription; actives raise or lower the signal. Summed up:
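Reporter mRNA read by RT-PCR, 6-FAM primer extension, HpaI digestion and capillary electrophoresis. Transfected HepG2 cells, 24 h compound exposure. Gain or loss of signal fitted bidirectionally relative to DMSO baseline.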

For test [7], the target named is Paired box protein Pax-6 (Homo sapiens) (UniProt P26367). As to the kind of experiment: ATG_Pax6_CIS: Attagene CIS-FACTORIAL HepG2 Assay for human Paired Box 6 (PAX6) (AID 2282956). The settings on record: HepG2 CIS-FACTORIAL PAX6 reporter transcription, RNA readout; actives raise or lower the signal. The essentials: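 Transient MRTU transfection of HepG2 → compound exposure 24 h → TriZol RNA, oligo(dT) RT → PCR, 6-FAM primer extension, HpaI cut → capillary electrophoresis; activity fitted both directions against DMSO.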
Sequence of Paired box protein Pax-6 (Homo sapiens) (P26367 whole entry, looked up): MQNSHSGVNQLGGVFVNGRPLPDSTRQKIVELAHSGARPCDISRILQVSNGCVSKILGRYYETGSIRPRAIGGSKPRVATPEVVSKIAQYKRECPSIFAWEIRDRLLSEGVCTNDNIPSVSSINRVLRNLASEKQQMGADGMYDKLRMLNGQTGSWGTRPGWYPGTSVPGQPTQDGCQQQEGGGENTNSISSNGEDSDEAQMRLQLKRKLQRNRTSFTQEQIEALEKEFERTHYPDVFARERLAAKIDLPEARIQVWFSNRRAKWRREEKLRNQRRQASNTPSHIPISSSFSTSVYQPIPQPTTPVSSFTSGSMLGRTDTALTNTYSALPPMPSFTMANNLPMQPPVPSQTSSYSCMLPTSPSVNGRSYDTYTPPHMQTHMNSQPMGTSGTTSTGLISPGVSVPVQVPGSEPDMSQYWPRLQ

Test [8] in a line: ATG_PXRE_CIS: Attagene CIS-FACTORIAL HepG2 Assay for human Pregnane X Receptor Element (PXRE) (AID 2282957). Particulars: HepG2 Attagene CIS-FACTORIAL PXRE reporter, mRNA; actives raise or lower the signal. The essentials: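 HepG2 cells transiently transfected with cis-regulated multiple reporter transcription units; endogenous factor activity measured as reporter mRNA 24 h after dosing. RT-PCR, fluorescent primer extension, HpaI digestion, capillary electrophoresis; bidirectional fit versus DMSO baseline.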

The nature of test [9]: ATG_PPRE_CIS: Attagene CIS-FACTORIAL HepG2 Assay for human Peroxisome Proliferator-activated Response Element (PPRE) (AID 2282958). Particulars: HepG2 PPRE cis-element reporter, Attagene transcription factor profiling; actives raise or lower the signal. Summed up: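 Read-out: fluorescent reporter mRNA fragments resolved by capillary electrophoresis after RT-PCR. HepG2 cells carried transiently transfected PPRE-driven cis reporter constructs and were dosed for 24 h; gain or loss of signal fitted relative to DMSO.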

Test [10] can be described thus: ATG_RORE_CIS: Attagene CIS-FACTORIAL HepG2 Assay for human RAR-related Orphan Receptor Element (RORE) (AID 2282959). The settings on record: HepG2 Attagene cis-factorial RORE reporter, mRNA; actives raise or lower the signal. The essentials:
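Readout: fluorescent reporter mRNA by RT-PCR plus capillary electrophoresis, 24 h after dosing transfected HepG2 cells. Endogenous transcription factor activity on a cis promoter element is measured. Gain or loss of signal fitted against DMSO.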

A short description of test [11]: ATG_Sox_CIS: Attagene CIS-FACTORIAL HepG2 Assay for human SRY-box transcription factor (SOX) (AID 2282960). Particulars: HepG2 Attagene cis-factorial SOX reporter, mRNA; actives raise or lower the signal. Summed up: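 Read-out: fluorescent RT-PCR products of SOX1-linked reporter transcripts resolved by capillary electrophoresis, fitted bidirectionally against DMSO. Transiently transfected HepG2 cells, 24 h after chemical exposure, endogenous transcription factor activity.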

The target in test [12] is Transcription factor Sp1 (Homo sapiens) (UniProt P08047). As to the kind of experiment: ATG_Sp1_CIS: Attagene CIS-FACTORIAL HepG2 Assay for human Specificity Protein 1 (Sp1) (AID 2282961). The settings on record: HepG2 Sp1 cis-reporter transcription, actives raise or lower the signal. The essentials:
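Read-out: fluorescence of 6-FAM-labeled, HpaI-digested RT-PCR products separated by capillary electrophoresis. HepG2 cells carried transfected cis-element reporter units and were exposed to chemicals for 24 h; gain or loss of signal fitted relative to DMSO.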

Test [13] in a line: ATG_SREBP_CIS: Attagene CIS-FACTORIAL HepG2 Assay for human Sterol Regulatory Element Binding (SREBP) (AID 2282962). The settings on record: HepG2 Attagene cis-factorial SREBP reporter, mRNA; actives raise or lower the signal. Summed up: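 Transfected HepG2 (cis-regulated reporter library, endogenous TFs) → compound 24 h → total RNA → oligo(dT) RT → reporter-specific PCR → FAM primer extension, HpaI cut → CE fluorescence. Fit bidirectional vs DMSO.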

The target of test [14] is Signal transducer and activator of transcription 3 (Homo sapiens) (UniProt P40763). As to the kind of experiment: ATG_STAT3_CIS: Attagene CIS-FACTORIAL HepG2 Assay for human Signal Transducer and Activator of Transcription 3 (STAT3) (AID 2282963). Particulars: HepG2, Attagene cis-factorial STAT3 reporter transcription; actives raise or lower the signal. The essentials: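 After a 24 h compound incubation, total RNA from MRTU-transfected HepG2 cells was converted to cDNA and reporter sequences PCR-amplified, labelled and profiled by capillary electrophoresis. Gain and loss of signal were referenced to DMSO.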
Sequence of Signal transducer and activator of transcription 3 (Homo sapiens) (P40763 whole entry, looked up): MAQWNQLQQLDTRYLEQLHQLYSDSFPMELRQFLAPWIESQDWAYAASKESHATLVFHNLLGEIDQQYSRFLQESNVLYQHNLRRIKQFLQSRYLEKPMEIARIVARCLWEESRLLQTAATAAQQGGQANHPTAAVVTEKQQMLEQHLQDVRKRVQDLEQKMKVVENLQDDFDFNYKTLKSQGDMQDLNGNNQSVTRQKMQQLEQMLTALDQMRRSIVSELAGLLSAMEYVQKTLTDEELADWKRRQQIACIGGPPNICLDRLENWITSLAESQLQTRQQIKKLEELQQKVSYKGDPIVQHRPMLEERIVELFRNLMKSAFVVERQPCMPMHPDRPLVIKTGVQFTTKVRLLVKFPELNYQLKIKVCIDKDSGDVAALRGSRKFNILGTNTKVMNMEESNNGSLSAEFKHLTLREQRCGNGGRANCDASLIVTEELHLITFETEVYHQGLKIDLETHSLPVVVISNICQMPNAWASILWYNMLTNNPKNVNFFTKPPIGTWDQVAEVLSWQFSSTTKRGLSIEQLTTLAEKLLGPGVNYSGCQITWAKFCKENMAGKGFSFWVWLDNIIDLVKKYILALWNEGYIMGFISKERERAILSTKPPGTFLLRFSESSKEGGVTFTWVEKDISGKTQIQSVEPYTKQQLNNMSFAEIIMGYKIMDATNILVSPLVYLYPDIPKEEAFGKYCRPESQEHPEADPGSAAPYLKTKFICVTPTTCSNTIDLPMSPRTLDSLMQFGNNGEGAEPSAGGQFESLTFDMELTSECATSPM

Test [15] in a line: ATG_TA_CIS: Attagene CIS-FACTORIAL HepG2 Assay for human TA Basal Promoter (AID 2282964). The settings on record: HepG2 Attagene CIS-factorial TA basal promoter reporter; actives raise or lower the signal. Summed up:
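Multiplexed mRNA reporter assay, HepG2, 24 h. Reporter cDNA amplified, 6-FAM primer-extended, HpaI-cut, CE-sized; DMSO = negative control and baseline.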

The nature of test [16]: ATG_TCF_b_cat_CIS: Attagene CIS-FACTORIAL HepG2 Assay for human T-Cell-Factor with beta-catenin (TCF/b-cat) (AID 2282965). Particulars: HepG2 TCF/beta-catenin cis-reporter transcription, actives raise or lower the signal. Summed up: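 Measured: reporter mRNA in HepG2 transiently transfected with cis-promoter reporter units, 24 h after chemical addition. Fitting was bidirectional, DMSO as negative control.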

Test [17] in a line: ATG_TAL_CIS: Attagene CIS-FACTORIAL HepG2 Assay for human TAL Basal Promoter (AID 2282966).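 Further: background control endpoint measuring basal TAL promoter reporter mRNA not a specific factor.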 Particulars: HepG2 Attagene cis-factorial TAL promoter reporter; actives raise or lower the signal. The essentials: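 HepG2 cells were transiently transfected with promoter-driven multiplexed reporter units and dosed for 24 h. Reporter mRNA was measured by RT-PCR with capillary electrophoresis fluorescence; bidirectional fits used DMSO as baseline, serving as a background control.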

Test [18] is described as follows: ATG_TGFb_CIS: Attagene CIS-FACTORIAL HepG2 Assay for human Transforming Growth Factor (TGF) (AID 2282967). Particulars: HepG2 Attagene CIS TGFb reporter, mRNA transcription; actives raise or lower the signal. The essentials: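 Transcript-level reporter readout: HepG2 transfectants, 24 h exposure, RNA to cDNA, reporter-specific PCR, fluorescent primer extension, capillary sizing against ROX standards. Gain- or loss-of-signal relative to DMSO.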

Test [19] can be described thus: ATG_VDRE_CIS: Attagene CIS-FACTORIAL HepG2 Assay for human Vitamin D Receptor Element (VDRE) (AID 2282968). Particulars: HepG2 VDRE cis-reporter transcription, actives raise or lower the signal. The essentials: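 In transiently transfected HepG2 liver cells, gain or loss of reporter mRNA after 24 h exposure is scored relative to DMSO, using fluorescence detection by capillary electrophoresis of RT-PCR products.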

Sequence of Transcription factor Sp1 (Homo sapiens) (P08047 whole entry, looked up): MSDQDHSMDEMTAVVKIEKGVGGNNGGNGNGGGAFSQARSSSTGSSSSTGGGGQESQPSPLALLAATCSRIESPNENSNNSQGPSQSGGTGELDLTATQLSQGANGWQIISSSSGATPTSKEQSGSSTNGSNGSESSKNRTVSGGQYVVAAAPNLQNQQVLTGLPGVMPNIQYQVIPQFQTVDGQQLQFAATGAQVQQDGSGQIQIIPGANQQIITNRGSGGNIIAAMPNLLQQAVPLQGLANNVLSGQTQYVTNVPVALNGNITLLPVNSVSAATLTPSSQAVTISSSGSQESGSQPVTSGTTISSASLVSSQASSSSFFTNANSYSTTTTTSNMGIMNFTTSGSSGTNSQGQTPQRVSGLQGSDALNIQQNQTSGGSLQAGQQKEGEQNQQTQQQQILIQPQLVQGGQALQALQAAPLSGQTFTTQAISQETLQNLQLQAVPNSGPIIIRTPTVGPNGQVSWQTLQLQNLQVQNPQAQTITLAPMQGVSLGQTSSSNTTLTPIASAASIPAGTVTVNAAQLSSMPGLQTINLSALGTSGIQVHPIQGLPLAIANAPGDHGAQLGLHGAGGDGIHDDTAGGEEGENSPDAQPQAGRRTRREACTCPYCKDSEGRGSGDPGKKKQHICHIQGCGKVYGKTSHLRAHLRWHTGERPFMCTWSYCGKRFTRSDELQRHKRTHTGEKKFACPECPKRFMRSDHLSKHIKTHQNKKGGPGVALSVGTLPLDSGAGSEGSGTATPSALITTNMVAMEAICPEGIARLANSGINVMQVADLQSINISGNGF

For `Cc1ccccc1OP(=O)(Oc1ccccc1)Oc1ccccc1`, the result in [1], in [2], in test [3], in test [4], in test [6] and in [7] was inactive. Moreover, the outcome in test [9], in test [10], in test [11], in test [12], in test [14] and in test [15] was inactive. Further, the compound was called inactive in [16], in test [17] and in test [18]. In addition, the AC50 in test [5] is 59.8 µM (active); in test [8], 0.236 µM (active); in test [13], 7.9 µM (active); in test [19] it was 1.25 µM (active).

Turning to `C=CCOC(F)(C(F)(F)F)C(F)(F)F`, the compound was called inactive in test [1], in test [2], in test [3], in test [4], in [5] and in test [6]. Also, the result in [7], in test [8], in test [9], in test [10], in test [11] and in test [12] was inactive. Also, the outcome in test [13], in test [14], in test [15], in test [16], in [17] and in test [19] was inactive.

Turning to `COC(F)(C(F)(F)C(F)(F)F)C(F)(C(F)(F)F)C(F)(F)F` (stereo not given), the compound was called inactive in [1], in test [2], in test [3], in test [4], in test [5] and in test [6]. Besides, the outcome in test [7], in test [8], in [9], in [10], in test [12] and in [13] was inactive. The outcome in [14], in test [15], in test [17], in test [18] and in test [19] was inactive.

`CC(C)CC(C)(c1ccc(O)cc1)c1ccc(O)cc1`: the call in [1], in test [2], in test [3], in test [6], in test [10] and in test [11] was inactive. The compound was classed as inactive in test [12], in test [13], in [14], in test [15], in [17] and in [18]. Also, the half-maximal activity concentration (AC50) in test [4] was 17 µM (active); in test [5] it was 16.6 µM (active); in [8] it was 2.92 µM (active); in [9] it was 15.3 µM (active); in [16] it was 11.1 µM (active); in test [19] it was 5.37 µM (active).

`O=S(=O)(c1ccc(Cl)cc1)c1cc(Cl)c(Cl)cc1Cl`: the call in [1], in [2], in test [3], in [5], in test [7] and in test [9] was inactive. The result in test [10], in test [11], in test [12], in test [14], in test [15] and in test [16] was inactive. Moreover, the outcome in test [17] and in test [18] was inactive. Besides, the AC50 in test [8] was 1.59 µM (active); in test [13], 14.5 µM (active); in test [19], 2.79 µM (active).

On to `CCCCN(CCCC)C(=S)S`, for which the compound was called inactive in [1], in [10], in [12], in [14], in [15] and in [17]. Further, the compound was classed as inactive in test [18]. Moreover, the AC50 in test [2] is 100 µM (active); in [3], 100 µM (active); in test [4], 47.9 µM (active); in [5], 112 µM (active); in test [8], 25.1 µM (active); in test [11] it was 50.1 µM (active). Further, the AC50 was 128 µM (active) in test [13], 166 µM (active) in test [16] and 24.3 µM (active) in test [19].
